# Measured values: publication PMC5540273 (PLoS ONE, 2017)
# Where two headings read alike, the source gives them in different places.
# Tests used:
# [1] = system: FYN; conditions: concentration: 1 μM, replicates: in singlicate; n = 1
# [2] = system: GAK; conditions: concentration: 1 μM, replicates: in singlicate; n = 1
# [3] = system: T1, GCN2(Kin.Dom.2,S808G); conditions: concentration: 1 μM, replicates: in singlicate; n = 1
# T1 construct: gene EIF2AK4
# [4] = system: GRK1; conditions: concentration: 1 μM, replicates: in singlicate; n = 1
# [5] = system: T2, GRK2; conditions: concentration: 1 μM, replicates: in singlicate; n = 1
# T2 construct: gene ADRBK1
# [6] = system: T3, GRK3; conditions: concentration: 1 μM, replicates: in singlicate; n = 1
# T3 construct: gene ADRBK2
# [7] = system: GRK4; conditions: concentration: 1 μM, replicates: in singlicate; n = 1
# [8] = system: GRK7; conditions: concentration: 1 μM, replicates: in singlicate; n = 1
# [9] = system: GSK3A; conditions: concentration: 1 μM, replicates: in singlicate; n = 1
# [10] = system: GSK3B; conditions: n = 1
# [11] = system: T4, HASPIN; conditions: concentration: 1 μM, replicates: in singlicate; n = 1
# T4 construct: gene GSG2
# [12] = system: HCK; conditions: concentration: 1 μM, replicates: in singlicate; n = 1
# [13] = system: HIPK1; conditions: concentration: 1 μM, replicates: in singlicate; n = 1
# [14] = system: HIPK2; conditions: concentration: 1 μM, replicates: in singlicate; n = 1
# [15] = system: HIPK3; conditions: concentration: 1 μM, replicates: in singlicate; n = 1
# [16] = system: HIPK4; conditions: concentration: 1 μM, replicates: in singlicate; n = 1
# [17] = system: HPK1; conditions: concentration: 1 μM, replicates: in singlicate; n = 1
# [18] = system: HUNK; conditions: concentration: 1 μM, replicates: in singlicate; n = 1
# [19] = system: ICK; conditions: concentration: 1 μM, replicates: in singlicate; n = 1
# [20] = system: IGF1R; conditions: concentration: 1 μM, replicates: in singlicate; n = 1
# [21] = concentration: 1 μM, replicates: in singlicate
# 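Note: KINOMEscan kinase panel screen.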
compound,measurement,setting,value
Cl.N#CCc1ccc(Nc2nccc(Nc3ccc(Oc4ccccc4)cc3)n2)cc1 [GW639905],%Inh,[1],74%
same,%Inh,[2],31%
same,%Inh,[3],36%
same,%Inh,[4],0%
same,%Inh,[5],0%
same,%Inh,[6],45%
same,%Inh,[7],0%
same,%Inh,[8],0%
same,%Inh,[9],0%
same,%Inh,[10]; [21],8%
same,%Inh,[11],0%
same,%Inh,[12],94.7%
same,%Inh,[13],0%
same,%Inh,[14],0%
same,%Inh,[15],14%
same,%Inh,[16],0%
same,%Inh,[17],36%
same,%Inh,[18],0%
same,%Inh,[19],0%
same,%Inh,[20],0%
Cc1ccc(NC(=O)c2ccnc(N3CCCCC3)c2)cc1-c1ccc(C(=O)NCC2CC2)cc1 [GW775610],%Inh,[1],2%
same,%Inh,[2],0%
same,%Inh,[3],14%
same,%Inh,[4],8%
same,%Inh,[5],16%
same,%Inh,[6],14%
same,%Inh,[7],19%
same,%Inh,[8],0%
same,%Inh,[9],0%
same,%Inh,[10]; [21],0%
same,%Inh,[11],0%
same,%Inh,[12],0%
same,%Inh,[13],11%
same,%Inh,[14],9%
same,%Inh,[15],0%
same,%Inh,[16],0%
same,%Inh,[17],24%
same,%Inh,[18],0%
same,%Inh,[19],25%
same,%Inh,[20],0%
COc1cc(Nc2nccc(N3CCC(NS(=O)(=O)c4ccc(NC(C)=O)cc4)CC3)n2)cc(OC)c1OC [GSK1379825],%Inh,[1],67%
same,%Inh,[2],44%
same,%Inh,[3],0%
same,%Inh,[4],0%
same,%Inh,[5],62%
same,%Inh,[6],44%
same,%Inh,[7],0%
same,%Inh,[8],0%
same,%Inh,[9],0%
same,%Inh,[10]; [21],10%
same,%Inh,[11],0%
same,%Inh,[12],0%
same,%Inh,[13],0%
same,%Inh,[14],0%
same,%Inh,[15],15%
same,%Inh,[16],0%
same,%Inh,[17],86%
same,%Inh,[18],0%
same,%Inh,[19],0%
same,%Inh,[20],0%
O=C1NC(=O)C(c2ccccc2Cl)=C1Nc1cccc(Cl)c1 [SB-342409],%Inh,[1],22%
same,%Inh,[2],7%
same,%Inh,[3],0%
same,%Inh,[4],13%
same,%Inh,[5],0%
same,%Inh,[6],36%
same,%Inh,[7],26%
same,%Inh,[8],0%
same,%Inh,[9],45%
same,%Inh,[10]; 1 µM,33%
same,%Inh,[11],0%
same,%Inh,[12],0%
same,%Inh,[13],0%
same,%Inh,[14],0%
same,%Inh,[15],2%
same,%Inh,[16],3%
same,%Inh,[17],49%
same,%Inh,[18],0%
same,%Inh,[19],45%
same,%Inh,[20],20%
Cc1ccccc1CC(=O)N1CCc2cc(-c3cn(C)c4ncnc(N)c34)ccc21 [GSK2603346],%Inh,[1],32%
same,%Inh,[2],32%
same,%Inh,[3],65%
same,%Inh,[4],9%
same,%Inh,[5],3%
same,%Inh,[6],0%
same,%Inh,[7],0%
same,%Inh,[8],0%
same,%Inh,[9],1%
same,%Inh,[10]; [21],2%
same,%Inh,[11],0%
same,%Inh,[12],13%
same,%Inh,[13],0%
same,%Inh,[14],0%
same,%Inh,[15],1%
same,%Inh,[16],0%
same,%Inh,[17],74%
same,%Inh,[18],0%
same,%Inh,[19],0%
same,%Inh,[20],0%
Cn1cc(-c2ccc3c(c2)CCN3C(=O)Cc2cc(F)cc(C(F)(F)F)c2)c2c(N)ncnc21 [GSK2635225],%Inh,[1],41%
same,%Inh,[2],21%
same,%Inh,[3],2%
same,%Inh,[4],0%
same,%Inh,[5],0%
same,%Inh,[6],0%
same,%Inh,[7],3%
same,%Inh,[8],0%
same,%Inh,[9],8%
same,%Inh,[10]; [21],2%
same,%Inh,[11],9%
same,%Inh,[12],0%
same,%Inh,[13],16%
same,%Inh,[14],0%
same,%Inh,[15],17%
same,%Inh,[16],13%
same,%Inh,[17],31%
same,%Inh,[18],9%
same,%Inh,[19],0%
same,%Inh,[20],30%
Cc1cc(-c2ccnc(Nc3cccc(C#N)c3)n2)cc(C)c1O [GSK1440913],%Inh,[1],0%
same,%Inh,[2],79%
same,%Inh,[3],0%
same,%Inh,[4],6%
same,%Inh,[5],0%
same,%Inh,[6],0%
same,%Inh,[7],90.7%
same,%Inh,[8],0%
same,%Inh,[9],93.8%
same,%Inh,[10]; [21],26%
same,%Inh,[11],60%
same,%Inh,[12],0%
same,%Inh,[13],98.3%
same,%Inh,[14],98.9%
same,%Inh,[15],98.2%
same,%Inh,[16],88%
same,%Inh,[17],65%
same,%Inh,[18],43%
same,%Inh,[19],79%
same,%Inh,[20],0%
Cc1ccc(NC(=O)c2cccc(N3CCCCC3)c2)cc1-c1ccc(C(=O)NCC2CC2)cc1 [GSK1917008],%Inh,[1],15%
same,%Inh,[2],11%
same,%Inh,[3],15%
same,%Inh,[4],3%
same,%Inh,[5],6%
same,%Inh,[6],27%
same,%Inh,[7],10%
same,%Inh,[8],0%
same,%Inh,[9],27%
same,%Inh,[10]; [21],10%
same,%Inh,[11],0%
same,%Inh,[12],0%
same,%Inh,[13],0%
same,%Inh,[14],0%
same,%Inh,[15],14%
same,%Inh,[16],17%
same,%Inh,[17],38%
same,%Inh,[18],0%
same,%Inh,[19],23%
same,%Inh,[20],9%
